Bioassay records deposited in PubChem BioAssay by National Center for Advancing Translational Sciences (NCATS).
Most compounds without a hit are left out; they make up all but 7.9% or so of the library.
SW480 rereplic = induces DNA re-replication in SW480 colon adenocarcinoma cells. SW480 DNA re-replication, Hoechst DNA content imaging, 48 h. Potency, µM (highest dose often 46.1 µM), most hits filed as activators. 340,000 compounds, 1.8% hits; further: nearly all actives have a fitted effect of over 55% in size
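Readout is total intensity of Hoechst-stained nuclei, excited at 405 nm and collected at 500-530 nm. Compound treatment lasted 48 hr at 37 C in 5% CO2 before staining.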
HT1080-NT tox = kills 2HG-producing HT-1080-NT fibrosarcoma cells; HT-1080-NT fibrosarcoma viability, CellTiter-Glo ATP luminescence, 48 h; Potency, µM (top dose mostly 46.1 µM), usual class: cytotoxic; 360,000 compounds, 1.6% hits;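 further: NT is the 2HG producing partner of a matched IDH1 knockdown line; nearly all actives have a fitted effect of over 55% in size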
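Fibrosarcoma NT cells, 750 per well in 5% FBS RPMI, were exposed to compound for 48 hours. Viability: CellTiter-Glo luminescence.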
MCF10A rerep = inducers of DNA re-replication in MCF 10A breast cells. Potency, µM (titrated, usually from 46.1 µM), usual class: activators. 350,000 compounds, 2.9% hits. MCF 10A DNA re-replication, Hoechst nuclear intensity, 48 h; further: nearly all actives have a fitted effect of over 50% in size
KB-3-1 tox = KB-3-1 parental cell cytotoxicity; KB-3-1 viability, CellTiter-Glo ATP luminescence, 72 h; Potency, µM (titrated, usually from 46.1 µM), most hits filed as cytotoxic; 400,000 compounds, 1.4% hits; further: nearly all actives have a fitted effect of over 60% in size
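KB-3-1 parental drug-naive adenocarcinoma cells in DMEM/10% FBS, incubated 72 h at 37 C with pin-transferred compounds across a concentration series. Viability by CellTiter-Glo luminescence; concentration-response curves fitted after normalization.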
KB-V1 MDR tox = KB-V1 MDR subline cytotoxicity. KB-V1 MDR cells viability, CellTiter-Glo, 72 h. Potency, µM (top dose mostly 46.1 µM), hits mostly cytotoxic. 400,000 compounds, 3.4% hits; further: nearly all actives have a fitted effect of over 60% in size
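Cytotoxicity via CellTiter-Glo luminescence after 72 h compound exposure at 37 degrees C. Cells: drug-selected KB-V1 line, DMEM phenol-red free plus 10% FBS. Compounds tested at multiple concentrations; normalized data fitted to concentration-effect curves.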
HT1080 IDH1KD tx = toxicity to HT-1080 IDH1 knockdown cells (counter line). HT-1080 IDH1 knockdown viability, ATP luminescence, 48 h. Potency, µM (top dose mostly 46.1 µM), most hits filed as cytotoxic. 360,000 compounds, 2% hits. AID 686971
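% activity derives from luminescence (CellTiter-Glo), normalised to DMSO and no-cell wells. HT-1080-IDH1KD cells, 750/well, had 48 h compound exposure at 37 °C.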
A number is an active result; - = inactive; ? = inconclusive; . = no result shown; ! = a repeat was not active; [ ] = dose if it differs, or a comment. The call rests on the fitted dose curve; in most records, active means well fitted curve in the direction sought with a large enough effect; inconclusive means small, poorly fitted or top-dose-only effect, or another doubt; inactive means no such curve, though single readings can be large; an effect the other way counts as inactive or inconclusive.

SMILES	SW480 rereplic	HT1080-NT tox	MCF10A rerep	KB-3-1 tox	KB-V1 MDR tox	HT1080 IDH1KD tx
COc1ccc2oc(C)c(C(=O)c3ccc([N+](=O)[O-])cc3)c2c1	-	-	?	?	15µM	-
Cn1nnnc1SCCCNCc1ccc(-c2ccc(F)c(Cl)c2)o1	.	.	.	-	-	.
COc1cccc(OCC(=O)NNC(=O)C(=O)Nc2ccc(OC)cc2OC)c1	-	-	-	-	-	-
Cc1[nH][nH]c(=O)c1C(c1ccc(-c2ccc(F)cc2)o1)c1c(C)[nH][nH]c1=O	-	?	?	-	-	-
CC1=C(C(=O)OCc2ccccc2)N2C(=O)[C@@H](NC(=O)OCc3ccccc3)[C@H]2SC1	.	.	.	-	?	.
CCc1ccc(Nc2cnn(-c3nc4ccccc4s3)c(=O)c2Cl)cc1	-	-	-	-	13µM	-
COc1ccc(CCNC(=O)CCc2c(C)c3cc4c(C)coc4cc3oc2=O)cc1	.	.	.	-	?	.
O=C(Nc1cccc(C(F)(F)F)c1)C1CC(=O)N(Cc2ccco2)C1 (stereo unspecified)	.	-	.	-	?	-
O=C(COC(=O)c1cc(Br)ccc1O)Nc1cccnc1Cl	-	-	-	-	?	-
CCn1c2ccccc2c2cnc(N=CN(C)C)c(C#N)c21	-	-	-	-	7.3µM	-
O=C(c1ccco1)N1N=C(c2ccco2)CC1c1ccc(Cl)cc1Cl (stereo unspecified)	?	?	23µM	?	-	?
CCOC(=O)c1cc(C(C)C)sc1NC(=O)COC(=O)CCS(=O)(=O)c1ccccc1	?	-	-	-	18µM	-
CCNc1nc(N2CCCC2)nc(N2CCCC2)n1	-	-	-	-	-	-
CCCCc1cc(=O)oc2cc(C)cc(OCC(=O)NC(Cc3ccc(Cl)cc3)C(=O)O)c12 (stereo unspecified)	-	-	-	-	-	-
Cc1cc(C)n(-c2ccc(C(=O)N3CCN(S(=O)(=O)c4ccc(OC(F)(F)F)cc4)CC3)cc2)n1	.	-	.	-	-	-
O=C(COc1cccc(C(F)(F)F)c1)NCC(c1ccco1)N1CCCC1 (stereo unspecified)	-	-	-	-	-	-
Cc1oc(-c2cccc(Cl)c2)nc1CN1CCCC(C(=O)NCc2ccc(F)cc2)C1 (stereo unspecified)	.	.	.	-	-	.
CCC(C(=O)NCc1ccc2c(c1)CCN2C(=O)c1ccc(F)cc1)c1ccccc1 (stereo unspecified)	.	.	.	?	-	.
COc1cc(OC)cc(-c2sc3ccc(OC)cc3c2-c2ccc(OCCN3CCCCC3)cc2)c1	?	?	18µM	-	-	-
O=C(CSc1nnc(-c2ccccc2O)n1Cc1ccccc1)NNC(=O)c1ccccc1O	.	-	-	?	-	-
COc1ccc2cc(-c3cc(C(=O)OCC(=O)NC4CCS(=O)(=O)C4)c4ccccc4n3)ccc2c1 (stereo unspecified)	?	?	7.3µM	-	-	10µM
Cc1ccc(C)c2nc3sc(C(=O)N4CCOCC4)c(N)c3cc12	?	4.11µM	?	?	?	3.26µM
COc1cc(OC)cc(-c2cc3nc(C)c(CCC(=O)NC(C)CCc4ccco4)c(C)n3n2)c1 (stereo unspecified)	-	-	?	-	-	-
O=S(=O)(c1ccccc1)c1nc(-c2cccc(Cl)c2)oc1NCc1ccccc1	.	.	.	-	-	.
Cc1ccc(C)c(OCc2cc(C(=O)N(C)Cc3nccn3C)no2)c1	-	-	-	-	13µM	-
SMILES	SW480 rereplic	HT1080-NT tox	MCF10A rerep	KB-3-1 tox	KB-V1 MDR tox	HT1080 IDH1KD tx
CC(C)C(=O)c1cn(CC(=O)NCc2ccco2)c2ccccc12	?	-	-	-	-	-
O=C(NC(=S)Nc1ccc(CN2CCOCC2)cc1)c1ccc2c(c1)OCCO2	?	?	?	18µM	21µM	?
O=S(=O)(NCCN1CCOCC1)c1cc(Cl)c(Cl)cc1Cl	-	-	-[9.22 µM]	-	?	-
COC1(OC)C=CC(=O)C=C1NC(=O)c1ccccc1OC(C)=O	?	.	4.1µM	?	?	.
Cc1nc2ccccc2n1CC(=O)NC1CCCC1	-	-	-	-	-	-
COC(=O)Cc1cc(=O)oc2cc(O)ccc12	18.4µM	-	16.4µM	-	-	-
Cc1ccc(C(=O)Nc2ccc(S(=O)(=O)N3CCc4ccccc4C3)cc2)o1	-	-	-	-	14.6µM	?
CC1=CC(C)(C)NC(=S)N1c1ccc2ccccc2c1	-	5.6µM	-	-	-	7.1µM!
